Data taken from PubChem BioAssay (EPA / NIEHS).
Calls of active or inactive are those of the source. How the source made its calls: active means hit-call score of the fitted dose curve at least 0.9, where 1 is the maximum; inactive means score below 0.9.

How the values were obtained:
Conditions in all cases: mRNA level, 48 h; actives raise or lower the signal
[1] = read-out: Glutathione S-Transferase (GSTA2), GSTA2 (gene 2939); assay: LTEA_HepaRG_GSTA2: Life Technologies and Expression Analysis (LTEA) Assay for Glutathione S-Transferase (GSTA2) using HepaRG (AID 2283497)
How it was run: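 Differentiated human HepaRG cells were exposed in duplicate for 48 h in serum-free induction medium, 8 points from 100 uM top in half-log steps, 0.5% DMSO. GSTA2 mRNA was measured by TaqMan qRT-PCR, normalized to ACTB, GAPDH and POLR2A; bidirectional fit versus DMSO.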

[2] = read-out: Glutamate-cysteine ligase catalytic (GCLC), GCLC (gene 2729); assay: LTEA_HepaRG_GCLC: Life Technologies and Expression Analysis (LTEA) Assay for Glutamate-cysteine ligase catalytic (GCLC) using HepaRG (AID 2283498)
How it was run: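 Differentiated HepaRG cells exposed 48 h in serum-free induction medium, eight-point half-log series topping at 100 uM in 0.5% DMSO, duplicates. GCLC mRNA by qRT-PCR normalized to ACTB, GAPDH and POLR2A, fitted bidirectionally versus DMSO.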

[3] = read-out: growth arrest and DNA damage 45 (GADD45G), GADD45G (gene 10912); assay: LTEA_HepaRG_GADD45G: Life Technologies and Expression Analysis (LTEA) Assay for growth arrest and DNA damage 45 (GADD45G) using HepaRG (AID 2283499)
How it was run: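 Differentiated human HepaRG cells, 48 h post-plating, exposed 48 h in serum-free induction medium to 8 half-log concentrations (top 100 uM, 0.5% DMSO) in duplicate. GADD45G mRNA measured by Fluidigm TaqMan qRT-PCR, normalized to ACTB, GAPDH, POLR2A; bidirectional fit versus DMSO.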

[4] = read-out: Glutamate-cysteine ligase regulatory (GCLM), GCLM (gene 2730); assay: LTEA_HepaRG_GCLM: Life Technologies and Expression Analysis (LTEA) Assay for Glutamate-cysteine ligase regulatory (GCLM) using HepaRG (AID 2283500)
How it was run: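 Differentiated HepaRG cells exposed 48 h in serum-free induction medium to eight half-log concentrations up to 100 uM (0.5% DMSO). GCLM mRNA by TaqMan qRT-PCR, normalized to ACTB, GAPDH and POLR2A; bidirectional fit versus DMSO.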

[5] = read-out: Glutathione S-transferase M3 (GSTM3), GSTM3 (gene 2947); assay: LTEA_HepaRG_GSTM3: Life Technologies and Expression Analysis (LTEA) Assay for Glutathione S-transferase M3 (GSTM3) using HepaRG (AID 2283501)
How it was run: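 Differentiated human HepaRG cells were exposed in duplicate for 48 h in serum-free induction medium, 8 points from 100 uM top in half-log steps, 0.5% DMSO. GSTM3 mRNA was measured by TaqMan qRT-PCR, normalized to ACTB, GAPDH and POLR2A; bidirectional fit versus DMSO.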

[6] = read-out: Heat shock 70 kDa protein 1 (HSPA1A), gene 3303; assay: LTEA_HepaRG_HSPA1A: Life Technologies and Expression Analysis (LTEA) Assay for Heat shock 70 kDa protein 1 (HSPA1A) using HepaRG (AID 2283502)
How it was run: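 Human HepaRG cells in serum-free induction medium were exposed in duplicate for 48 h to 8 half-log concentrations, highest 100 uM, in 0.5% DMSO. HSPA1A mRNA read by TaqMan qRT-PCR, normalized to ACTB, GAPDH, POLR2A, fitted bidirectionally against DMSO.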

[7] = read-out: Hypoxia-inducible factor 1-alpha (Homo sapiens) (UniProt Q16665); assay: LTEA_HepaRG_HIF1A: Life Technologies and Expression Analysis (LTEA) Assay for Hypoxia-inducible factor 1 (HIF1A) Trancription factor using HepaRG (AID 2283503)
How it was run: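 Differentiated HepaRG cells in serum-free induction medium exposed 48 h, in duplicate, to 8-point half-log series from 100 uM in 0.5% DMSO. HIF1A mRNA measured by TaqMan qRT-PCR, normalized to ACTB/GAPDH/POLR2A, fitted bidirectionally versus DMSO.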

[8] = read-out: 3-Hydroxy-3-Methylglutaryl-CoA Synthase 2 (HMGCS2), HMGCS2 (gene 3158); assay: LTEA_HepaRG_HMGCS2: Life Technologies and Expression Analysis (LTEA) Assay for 3-Hydroxy-3-Methylglutaryl-CoA Synthase 2 (HMGCS2) using HepaRG (AID 2283504)
How it was run: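 Human HepaRG cells in serum-free induction medium were exposed in duplicate for 48 h to 8-point half-log series from 100 uM top in 0.5% DMSO. HMGCS2 mRNA measured by TaqMan qRT-PCR, normalised to ACTB, GAPDH, POLR2A; bidirectional fit versus DMSO.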

HGF (gene 3082) = assay: LTEA_HepaRG_HGF: Life Technologies and Expression Analysis (LTEA) Assay for Hepatocyte Growth Facto (HGF) using HepaRG (AID 2283505)
How it was run: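 Differentiated HepaRG cells in serum-free induction medium exposed 48 h in duplicate, 8 half-log concentrations from 100 uM in 0.5% DMSO. HGF mRNA by qRT-PCR, normalised to ACTB, GAPDH, POLR2A; bidirectional fitting.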

[9] = read-out: Insulin Like Growth Factor 1 (IGF1), IGF1 (gene 3479); assay: LTEA_HepaRG_IGF1: Life Technologies and Expression Analysis (LTEA) Assay for Insulin Like Growth Factor 1 (IGF1) using HepaRG (AID 2283506)
How it was run: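 Differentiated HepaRG cells in serum-free induction medium, exposed 48 h in duplicate to 8 half-log concentrations up to 100 uM in 0.5% DMSO. IGF1 mRNA by Fluidigm qRT-PCR, normalised to ACTB, GAPDH and POLR2A.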

[10] = read-out: Intercellular Adhesion Molecule 1 (ICAM1), ICAM1 (gene 3383); assay: LTEA_HepaRG_ICAM1: Life Technologies and Expression Analysis (LTEA) Assay for Intercellular Adhesion Molecule 1 (ICAM1) using HepaRG (AID 2283507)
How it was run: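 Differentiated human HepaRG cells in serum-free induction medium exposed 48 h in duplicate to 8 half-log concentrations (top 100 uM, 0.5% DMSO). ICAM1 mRNA quantified by TaqMan qRT-PCR, normalized to ACTB, GAPDH and POLR2A; bidirectional fitting versus DMSO.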

[11] = read-out: Insulin-like growth factor-binding protein 1 (IGFBP1), IGFBP1 (gene 3484); assay: LTEA_HepaRG_IGFBP1: Life Technologies and Expression Analysis (LTEA) Assay for Insulin-like growth factor-binding protein 1 (IGFBP1) using HepaRG (AID 2283508)
How it was run: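 HepaRG cells, plated 48 h then switched to serum-free induction medium, exposed in duplicate for 48 h to 8-point half-log series from 100 uM in 0.5% DMSO. mRNA measured by qRT-PCR, normalized to ACTB/GAPDH/POLR2A; bidirectional fit versus DMSO.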

[12] = read-out: Interleukin 6 (IL6), IL6 (gene 3569); assay: LTEA_HepaRG_IL6: Life Technologies and Expression Analysis (LTEA) Assay for Interleukin 6 (IL6) using HepaRG (AID 2283509)
How it was run: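 HepaRG cells exposed in duplicate for 48 h to eight half-log concentrations, top 100 uM, in 0.5% DMSO serum-free induction medium. mRNA measured by qRT-PCR, normalized to ACTB, GAPDH and POLR2A. Bidirectional fit versus DMSO.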

[13] = read-out: Interleukin 6 Receptor (IL6R), IL6R (gene 3570); assay: LTEA_HepaRG_IL6R: Life Technologies and Expression Analysis (LTEA) Assay for Interleukin 6 Receptor (IL6R) using HepaRG (AID 2283510)
How it was run: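 Differentiated HepaRG cells, plated 48 h, then exposed in duplicate for 48 h in serum-free induction medium to 8 half-log concentrations (top 100 uM, 0.5% DMSO). IL6R mRNA measured by TaqMan qRT-PCR, normalized to ACTB/GAPDH/POLR2A; bidirectional fit vs DMSO.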

[14] = read-out: Potassium channel subfamily K member 1 (KCNK1), KCNK1 (gene 3775); assay: LTEA_HepaRG_KCNK1: Life Technologies and Expression Analysis (LTEA) Assay for Potassium channel subfamily K member 1 (KCNK1) using HepaRG (AID 2283511)
How it was run: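 Differentiated HepaRG cells, 48 h exposure in serum-free induction medium with 0.5% DMSO; 8 concentrations, half-log from 100 uM, duplicate. KCNK1 mRNA by qRT-PCR, normalized to ACTB, GAPDH, POLR2A; bidirectional fit vs DMSO.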

[15] = read-out: Keratin 19 (KRT19), KRT19 (gene 3880); assay: LTEA_HepaRG_KRT19: Life Technologies and Expression Analysis (LTEA) Assay for Keratin 19 (KRT19) using HepaRG (AID 2283512)
How it was run: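 Differentiated HepaRG cells in serum-free induction medium, exposed 48 h in duplicate to 8 half-log concentrations up to 100 uM in 0.5% DMSO. KRT19 mRNA by qRT-PCR, normalized to ACTB, GAPDH, POLR2A; bidirectional fit vs DMSO.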

[16] = read-out: JUN Transcription Factor, JUN (gene 3725); assay: LTEA_HepaRG_JUN: Life Technologies and Expression Analysis (LTEA) Assay for JUN Transcription Factor using HepaRG (AID 2283513)
How it was run: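 HepaRG cells, 48 h post-plating, exposed 48 h in serum-free induction medium to 8-point half-log series (top 100 uM, 0.5% DMSO), duplicate; mRNA by qRT-PCR (TaqMan, Fluidigm), normalized to ACTB/GAPDH/POLR2A; bidirectional fit vs DMSO.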

[17] = read-out: Lipase C (LIPC), LIPC (gene 3990); assay: LTEA_HepaRG_LIPC: Life Technologies and Expression Analysis (LTEA) Assay for Lipase C (LIPC) using HepaRG (AID 2283514)
How it was run: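 HepaRG cells, 48 h after plating, treated in duplicate for 48 h in serum-free induction medium over 8 half-log concentrations from 100 uM, 0.5% DMSO. LIPC mRNA by TaqMan qRT-PCR normalized to ACTB/GAPDH/POLR2A; bidirectional fit versus DMSO.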

[18] = read-out: Lipoprotein lipase (LPL), LPL (gene 4023); assay: LTEA_HepaRG_LPL: Life Technologies and Expression Analysis (LTEA) Assay for Lipoprotein lipase (LPL) using HepaRG (AID 2283515)
How it was run: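 Differentiated HepaRG cells, plated 48 h, then exposed 48 h in serum-free induction medium to 8 concentrations (top 100 uM, half-log steps) in 0.5% DMSO, duplicate. LPL mRNA measured by qRT-PCR, normalized to ACTB, GAPDH and POLR2A.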

[19] = read-out: MicroRNA 122 (MIR122), gene 406906; assay: LTEA_HepaRG_MIR122: Life Technologies and Expression Analysis (LTEA) Assay for MicroRNA 122 (MIR122) using HepaRG (AID 2283516); further: the transcript read is the microRNA miR-122
How it was run: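 Differentiated human HepaRG cells in serum-free induction medium exposed 48 h to 8 half-log concentrations from 100 uM in 0.5% DMSO, duplicate. MIR122 quantified by Fluidigm TaqMan qRT-PCR, normalised to ACTB, GAPDH, POLR2A; fold change fitted bidirectionally versus DMSO.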

Measured: outcome

Chain of Hypoxia-inducible factor 1-alpha (Homo sapiens) (Q16665 whole entry, looked up): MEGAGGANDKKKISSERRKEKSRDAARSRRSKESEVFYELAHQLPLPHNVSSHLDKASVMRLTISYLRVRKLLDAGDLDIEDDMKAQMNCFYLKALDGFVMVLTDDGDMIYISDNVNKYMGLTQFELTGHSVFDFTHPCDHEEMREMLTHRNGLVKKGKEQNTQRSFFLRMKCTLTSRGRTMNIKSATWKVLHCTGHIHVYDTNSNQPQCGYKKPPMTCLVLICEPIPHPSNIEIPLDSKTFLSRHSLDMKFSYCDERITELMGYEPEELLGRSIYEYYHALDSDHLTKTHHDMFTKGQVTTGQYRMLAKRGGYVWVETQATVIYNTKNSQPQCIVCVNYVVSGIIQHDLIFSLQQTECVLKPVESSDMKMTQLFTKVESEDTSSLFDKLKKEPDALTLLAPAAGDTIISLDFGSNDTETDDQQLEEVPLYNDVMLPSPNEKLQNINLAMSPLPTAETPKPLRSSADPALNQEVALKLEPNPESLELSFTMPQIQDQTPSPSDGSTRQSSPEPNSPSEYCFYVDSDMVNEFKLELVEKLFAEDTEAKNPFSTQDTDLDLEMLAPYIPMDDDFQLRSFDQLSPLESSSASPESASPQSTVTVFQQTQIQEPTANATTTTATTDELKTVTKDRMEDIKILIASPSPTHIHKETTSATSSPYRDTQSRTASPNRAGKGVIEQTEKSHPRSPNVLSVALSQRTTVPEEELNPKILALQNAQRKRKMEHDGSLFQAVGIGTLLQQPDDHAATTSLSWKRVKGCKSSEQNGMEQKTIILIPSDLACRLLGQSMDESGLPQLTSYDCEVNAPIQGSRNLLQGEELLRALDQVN

COC(=O)c1ccc(O)cc1
inactive: all assays above

CCCCCCCCCCCCCCCC
not listed: [19]
inactive: all other assays above

COc1cc(S(=O)(=O)O)c(C)cc1N=Nc1c(O)ccc2cc(S(=O)(=O)O)ccc12
inactive: all assays above
